This is part of a sample that, as a whole, favours compounds with a hit. Of some 83,000 tested, about 20% had one in any assay.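 Cell lines were cultured in 96-well plates, exposed to a single compound concentration, and assessed for percent growth 48 hours later.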 The source made the active and inactive calls. Rule for the calls: active = growth percent below 10; inactive = the rest.
Key:
Test in all cases: NCI-60 one-dose screen, 48 h (100 = growth as untreated, 0 = no growth, -100 = all killed)
Conditions in all cases: 10 µM unless noted
SK-MEL-2 melanoma = system: SK-MEL-2 melanoma
EKVX NSCLC = system: EKVX NSCLC
SN12C renal = system: SN12C renal
UO-31 renal = system: UO-31 renal
TK-10 renal = system: TK-10 renal
ACHN renal = system: ACHN renal
CAKI-1 renal = system: CAKI-1 renal
A498 renal = system: A498 renal
CCRF-CEM leukemia = system: CCRF-CEM leukemia
MOLT-4 leukemia = system: MOLT-4 leukemia
SR leukemia = system: SR leukemia
RPMI-8226 leukemia = system: RPMI-8226 leukemia
OVCAR-8 ovarian = system: OVCAR-8 ovarian
OVCAR-5 ovarian = system: OVCAR-5 ovarian
OVCAR-4 ovarian = system: OVCAR-4 ovarian
SK-OV-3 ovarian = system: SK-OV-3 ovarian
IGROV1 ovarian = system: IGROV1 ovarian
OVCAR-3 ovarian = system: OVCAR-3 ovarian
HS 578T breast = system: HS 578T breast
NCI/ADR-RES ovarian = system: NCI/ADR-RES ovarian

Measured: growth

Oc1c(CN2CCC(N3CCCCC3)CC2)cc(Cc2cc(CN3CCC(N4CCCCC4)CC3)c(O)c3ncccc23)c2cccnc12
active: CCRF-CEM leukemia 6.54% | MOLT-4 leukemia 6.56%
inactive: SK-MEL-2 melanoma 41.4% | EKVX NSCLC 26% | SN12C renal 34.2% | UO-31 renal 12.4% | TK-10 renal 33.5% | ACHN renal 13.8% | CAKI-1 renal 25.5% | A498 renal 77.7% | SR leukemia 12.1% | RPMI-8226 leukemia 25.4% | OVCAR-8 ovarian 30.1% | OVCAR-5 ovarian 42.1% | OVCAR-4 ovarian 20.7% | SK-OV-3 ovarian 20.5% | IGROV1 ovarian 22.9% | OVCAR-3 ovarian 11.1% | HS 578T breast 52.8% | NCI/ADR-RES ovarian 48.4%

CC/C(Cc1ccccc1)=C(\c1ccc(OCCCN(C)C)cc1)c1ccc(OC(=O)NCc2ccccc2)cc1
active: SR leukemia -22%
inactive: SK-MEL-2 melanoma 97.5% | EKVX NSCLC 78% | SN12C renal 77.2% | UO-31 renal 61.5% | TK-10 renal 92.2% | ACHN renal 97.4% | CAKI-1 renal 93.6% | A498 renal 85.2% | CCRF-CEM leukemia 58.3% | MOLT-4 leukemia 45.4% | RPMI-8226 leukemia 60.4% | OVCAR-8 ovarian 76.1% | OVCAR-5 ovarian 90.6% | OVCAR-4 ovarian 75.7% | SK-OV-3 ovarian 91.2% | IGROV1 ovarian 59% | OVCAR-3 ovarian 87.8% | HS 578T breast 73.4% | NCI/ADR-RES ovarian 81.4%

COC(=O)N1CC(Oc2ccccn2)C2CC1c1ccccc1O2 (stereo not given)
inactive: SK-MEL-2 melanoma 116% | EKVX NSCLC 104% | SN12C renal 93% | UO-31 renal 88.6% | TK-10 renal 98.2% | ACHN renal 95.7% | CAKI-1 renal 93.3% | A498 renal 83.4% | CCRF-CEM leukemia 87.8% | MOLT-4 leukemia 94.5% | SR leukemia 94.8% | RPMI-8226 leukemia 85.6% | OVCAR-8 ovarian 98.7% | OVCAR-5 ovarian 107% | OVCAR-4 ovarian 103% | SK-OV-3 ovarian 103% | IGROV1 ovarian 120% | OVCAR-3 ovarian 110% | HS 578T breast 86% | NCI/ADR-RES ovarian 98.5%

O=C(O)/C=C/C(=O)Nc1cccc(Cn2nnc3cc(Cl)c(Cl)cc32)c1
inactive: SK-MEL-2 melanoma 114% | EKVX NSCLC 94.3% | SN12C renal 104% | UO-31 renal 79.5% | TK-10 renal 124% | ACHN renal 97.1% | CAKI-1 renal 95% | A498 renal 108% | CCRF-CEM leukemia 99.4% | MOLT-4 leukemia 97.1% | SR leukemia 93.8% | RPMI-8226 leukemia 104% | OVCAR-8 ovarian 99.6% | OVCAR-5 ovarian 100% | OVCAR-4 ovarian 108% | SK-OV-3 ovarian 90.1% | IGROV1 ovarian 94.1% | OVCAR-3 ovarian 101% | HS 578T breast 88% | NCI/ADR-RES ovarian 106%

Cc1nc2c(c(=O)[nH]1)C(c1ccccc1)c1ccc3ccccc3c1O2 (stereo not given)
inactive: SK-MEL-2 melanoma 16.5% | EKVX NSCLC 60.5% | SN12C renal 44.6% | UO-31 renal 38.6% | TK-10 renal 74% | ACHN renal 39.8% | CAKI-1 renal 30% | A498 renal 20.6% | CCRF-CEM leukemia 13% | MOLT-4 leukemia 41% | SR leukemia 19.3% | RPMI-8226 leukemia 27.1% | OVCAR-8 ovarian 34.5% | OVCAR-5 ovarian 87.2% | OVCAR-4 ovarian 64.2% | SK-OV-3 ovarian 11.1% | IGROV1 ovarian 38.9% | HS 578T breast 22.6% | NCI/ADR-RES ovarian 14.6%
active: OVCAR-3 ovarian 0.0339%

COc1ccc(/C(C)=C(\c2ccc(Cl)cc2)c2ccc(OCCN3CCCCC3)cc2)cc1
inactive: SK-MEL-2 melanoma 56.2% | EKVX NSCLC 69.1% | SN12C renal 69.2% | UO-31 renal 48.1% | TK-10 renal 95.7% | ACHN renal 77.3% | CAKI-1 renal 37.2% | A498 renal 86.8% | CCRF-CEM leukemia 37.5% | MOLT-4 leukemia 41.6% | OVCAR-8 ovarian 69.6% | OVCAR-5 ovarian 67.9% | OVCAR-4 ovarian 59.9% | SK-OV-3 ovarian 77.5% | IGROV1 ovarian 64.5% | OVCAR-3 ovarian 74.9% | HS 578T breast 63.6% | NCI/ADR-RES ovarian 76.8%
active: SR leukemia -7.55% | RPMI-8226 leukemia 7.75%

O=C(Nc1ccc(Cl)cc1)Oc1c(Cl)c(Cl)c(Cl)c(Cl)c1Cl
inactive: SK-MEL-2 melanoma 95.7% | EKVX NSCLC 80.6% | SN12C renal 97.6% | UO-31 renal 78.5% | TK-10 renal 115% | ACHN renal 87.9% | CAKI-1 renal 86.1% | A498 renal 74.6% | CCRF-CEM leukemia 92.1% | MOLT-4 leukemia 95.6% | SR leukemia 93.6% | RPMI-8226 leukemia 90.5% | OVCAR-8 ovarian 99.9% | OVCAR-5 ovarian 94.6% | OVCAR-4 ovarian 88.6% | SK-OV-3 ovarian 90% | IGROV1 ovarian 85.9% | OVCAR-3 ovarian 98.8% | HS 578T breast 87.8% | NCI/ADR-RES ovarian 94%

— PubChem BioAssay (NCI)
